Source: PubChem BioAssay (EPA / NIEHS)
Results filed as inconclusive are left out. Active and inactive are the calls of the source. Rule for the calls: active = hit-call score of the fitted dose curve at least 0.9, where 1 is the maximum; inconclusive = response in the unintended direction; inactive = score below 0.9.

Assay: Tanguay_ZF_120hpf_JAW_legacy: (Legacy) Oregon State University Tanguay Lab 120 Hour Post-fertilization zebrafish Assay for Jaw Malformation (AID 2283638);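 for AC50: active means more embryos with jaw malformation than DMSO controls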
In short: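 Binary jaw-malformation calls at 120 hpf by brightfield imaging; DMSO (0.64% v/v) = baseline. Embryos: 5D wild-type, pronase-dechorionated, one per well from 6 hpf, static exposure, 28C, sealed, dark.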

SMILES	outcome	AC50
Nc1nc(N)c2nc(CNc3ccc(C(=O)N[C@@H](CCC(=O)O)C(=O)O)cc3)cnc2n1	inactive	–
O=C(O)Cc1ccccc1Nc1c(Cl)cccc1Cl	inactive	–
CC1(C)CC(N=C=O)CC(C)(CN=C=O)C1 (stereo not given)	inactive	–
CC(C)c1ccc(C(=O)N=C(N)N)cc1S(C)(=O)=O	inactive	–
O=c1[nH]cc(F)c(=O)[nH]1	inactive	–
Cc1oc(-c2ccccc2)nc1CCOc1cccc2c1ccn2CCC(=O)O	inactive	–
Cc1c(C(=O)O)c(O)cc2c1C(=O)c1c(O)c([C@@H]3O[C@H](CO)[C@@H](O)[C@H](O)[C@H]3O)c(O)c(O)c1C2=O	inactive	–
CCOc1ccc2c(c1)C(C)=CC(C)(C)N2	–	15.9 µM (active)
COc1cc(C=O)ccc1O	–	35.3 µM (active)
CCCCCCOCCO	inactive	–
CNC(=O)[C@H]1O[C@@H](n2cnc3c(NCc4cc(Cl)ccc4OCc4cc(C)no4)ncnc32)[C@H](O)[C@@H]1N	inactive	–
COC(=O)c1ccc(O)cc1	inactive	–
CC(=O)OC/C=C(\C)CCC=C(C)C	inactive	–
CN[C@H]1CC[C@@H](c2ccc(Cl)c(Cl)c2)c2ccc(S(N)(=O)=O)cc21	inactive	–
Cc1ccc(N(C)C)cc1	inactive	–
c1cc(-c2ccncc2)ccn1	inactive	–
O=C(N[C@@H](Cc1ccccc1)[C@@H](O)C(=O)N1C[C@@H](O)[C@@H](O)C1)c1cc2cc(Cl)ccc2[nH]1	inactive	–
O=c1c(O)c(-c2ccc(O)c(O)c2)oc2cc(O)cc(O)c12	inactive	–
CCCCCCCCCCO	inactive	–
Cc1ccc(C)c(C)c1	inactive	–
